Compound activity: PubChem, National Center for Advancing Translational Sciences (NCATS)
G9a block: inhibitors of human histone lysine methyltransferase G9a. Q96KQ7. G9a H3K9 monomethylation, AlphaScreen, 2 h. Potency, µM (doses to about 102 µM), usual class: inhibitors. 350,000 tested, 8.8% active. AID 504332; also: nearly all actives have a fitted effect of over 75% in size
Target sequence (Q96KQ7 913-1193 limits assumed): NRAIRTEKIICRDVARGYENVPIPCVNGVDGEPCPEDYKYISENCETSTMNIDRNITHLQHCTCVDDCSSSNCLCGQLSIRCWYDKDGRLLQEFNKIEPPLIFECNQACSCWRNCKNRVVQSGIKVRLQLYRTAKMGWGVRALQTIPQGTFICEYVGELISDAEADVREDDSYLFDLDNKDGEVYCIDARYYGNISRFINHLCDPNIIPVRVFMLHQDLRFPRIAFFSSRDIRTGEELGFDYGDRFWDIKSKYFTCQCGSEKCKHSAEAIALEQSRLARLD
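Compounds were preincubated with 20 nM G9a for 15 min, after which biotinylated H3K9 peptide (500 nM) and SAM (20 uM) started a 2 h room-temperature reaction. Monomethylated product was quantified by antibody-based AlphaScreen chemiluminescence.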
HP1b chromo inh: blocks HP1-beta chromodomain binding to methylated histone tails | P83916 | AlphaScreen HP1-beta / biotin-H3K9me3 peptide binding | Potency, µM (titrated, usually from 114 µM), usual class: inhibitors | 390,000 tested, 0.56% active | AID 540317; also: nearly all actives have a fitted effect of over 70% in size
Target sequence (P83916 whole entry, looked up): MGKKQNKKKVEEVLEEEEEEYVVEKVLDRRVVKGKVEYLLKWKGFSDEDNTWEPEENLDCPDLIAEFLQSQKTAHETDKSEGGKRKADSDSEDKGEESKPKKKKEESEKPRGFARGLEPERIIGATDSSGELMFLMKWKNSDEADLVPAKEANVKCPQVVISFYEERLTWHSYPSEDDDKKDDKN
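AlphaScreen: HP1-beta (50 nM) preformed 30 min with biotin-H3(1-18)K9me3 peptide (50 nM) in PBS pH 7.4, 0.01% Tween-20. Compound added for 30 min at RT, then streptavidin donor/nickel chelate acceptor beads (10 ug/mL) for 30 min.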
PLK1 PBD inh: inhibitors of human PLK1 polo-box domain binding; 360,000 tested, 2.8% active; Plk1 PBD binding of FITC phosphopeptide, fluorescence polarization; Potency, µM, most hits filed as inhibitors; P53350; also: series mostly up to about 57 µM; nearly all actives have a fitted effect of over 65% in size
JMJD2A Tudor inh: JMJD2A Tudor domain (human) inhibition; O75164; AlphaScreen JMJD2A-Tudor / H3K4me3 peptide binding; Potency, µM (doses to about 114 µM), hits mostly inhibitors; 390,000 tested, 4.4% active; AID 504339; also: nearly all actives have a fitted effect of over 50% in size
VDR inh: blocks the human vitamin D receptor; P11473; VDR-SRC2-3 peptide fluorescence polarization, 2 h; Potency, µM, hits mostly inhibitors; 400,000 tested, 0.93% active
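Two reagent solutions held at 4 deg C in the dark were dispensed, compounds pinned at 23 nl, and the mixture incubated 2 h at room temperature. Read-out: fluorescence polarization of VDR–SRC2-3 peptide binding.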
BAZ2B inh: inhibitors of human BAZ2B bromodomain | Q9UIF8 | 360,000 tested, 4.4% active | AID 504333 | AlphaScreen BAZ2B-H3K14Ac peptide displacement | Potency, µM (titrated, usually from 114 µM), hits mostly inhibitors; also: nearly all actives have a fitted effect of over 60% in size
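AlphaScreen displacement of biotin-H3(5-23)K14Ac peptide (50 nM final) from BAZ2B (50 nM final) in PBS pH 7.4, 0.01% Tween-20; complex preformed 30 min RT, then compounds (top 110 uM) 30 min RT, beads 20 min dark.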
Numbers stand for hits; [ ] = dose if it differs, or a comment. In the library only some 11% were active in any assay of this set; here they are far more common. Calls follow the shape of the dose curve; as a rule, active = well fitted curve in the direction sought with a large enough effect; inconclusive = small, poorly fitted or top-dose-only effect, or another doubt; inactive = no such curve, though single readings can be large; an effect the other way counts as inactive or inconclusive.

Screening Oc1ccc(Nc2nc3ccccc3nc2Nc2ccc(O)cc2)cc1 returned G9a block 10µM, HP1b chromo inh inconclusive, PLK1 PBD inh inactive, JMJD2A Tudor inh inconclusive, VDR inh inconclusive and BAZ2B inh 50µM.
O=C1C2CC=CCC2C(=O)N1CC1CCCO1 (stereo not drawn) was read as G9a block inactive, HP1b chromo inh inactive, PLK1 PBD inh 24µM, JMJD2A Tudor inh inconclusive, VDR inh inconclusive and BAZ2B inh inactive.
For COc1ccc(N=C2NN=C(c3c(C)[nH]c4ccccc34)CS2)cc1 the results were G9a block 8.9µM, HP1b chromo inh inconclusive, PLK1 PBD inh inactive, JMJD2A Tudor inh inconclusive, VDR inh inactive and BAZ2B inh 40µM.
Screening Cc1cc(C)cc(NC(=O)CSc2nncn3c2cc2occc23)c1 returned G9a block inactive, HP1b chromo inh inactive, JMJD2A Tudor inh inactive, VDR inh inactive and BAZ2B inh inconclusive.
For Oc1cccc(-c2nc3ncccn3c2Nc2cccc(C(F)(F)F)c2)c1 the results were G9a block inactive, HP1b chromo inh inactive, JMJD2A Tudor inh inactive, VDR inh inactive and BAZ2B inh inactive.
Screening O=C1NC(c2cccc(Br)c2)=N/C1=C\c1ccco1 returned G9a block inconclusive, HP1b chromo inh inactive, PLK1 PBD inh inactive, JMJD2A Tudor inh inconclusive, VDR inh inactive and BAZ2B inh inconclusive.
Screening O=C(CSc1cccc[n+]1[O-])Nc1cc([N+](=O)[O-])ccc1Cl returned G9a block inactive, HP1b chromo inh inactive, PLK1 PBD inh inactive, JMJD2A Tudor inh inactive, VDR inh inactive and BAZ2B inh inactive.
For Cc1cc2c(n1-c1ccc(Br)cc1)CC(C)(C)CC2=O the results were G9a block inactive, HP1b chromo inh inactive, PLK1 PBD inh inactive, JMJD2A Tudor inh inconclusive, VDR inh inactive and BAZ2B inh inconclusive.
CCOc1ccc(CCNC(=O)CS(=O)Cc2nc(-c3ccc(OC)cc3)oc2C)cc1OCC (stereo not drawn) was read as G9a block 50µM, HP1b chromo inh inactive, PLK1 PBD inh inactive, JMJD2A Tudor inh inactive, VDR inh inactive and BAZ2B inh inactive.
`CCOc1cc(/C=N/NC(=O)c2cccnc2)ccc1OCC(N)=O` gave G9a block inactive, HP1b chromo inh inactive, PLK1 PBD inh inactive, JMJD2A Tudor inh inactive, VDR inh inconclusive and BAZ2B inh inactive.
COc1cc(/C=C2/SC(=S)N(CC3CCCO3)C2=O)ccc1O (stereo not drawn) was read as G9a block 28µM, HP1b chromo inh 45µM, PLK1 PBD inh inactive, JMJD2A Tudor inh inconclusive, VDR inh inactive and BAZ2B inh 45µM.
Screening Cc1ccc(N2OC3C(=O)NC(=O)C3C2c2ccco2)cc1 (stereo not drawn) returned G9a block inactive, HP1b chromo inh inactive, PLK1 PBD inh inactive, JMJD2A Tudor inh inactive, VDR inh inactive and BAZ2B inh inactive.
`C=CC[n+]1c(-c2ccc(OCC)cc2)csc1NNC(=O)Nc1ccccc1` gave G9a block inconclusive, HP1b chromo inh 14µM, PLK1 PBD inh inactive, JMJD2A Tudor inh 22µM, VDR inh inactive and BAZ2B inh 10µM.
Screening CCN1C(=O)CSC1=Nc1ccccc1Cl returned G9a block inactive, HP1b chromo inh inactive, PLK1 PBD inh inactive, JMJD2A Tudor inh inactive, VDR inh inactive and BAZ2B inh inactive.
COc1cccc(/C=N/NC(=O)N/N=C/c2cccc(OC)c2O)c1O was read as G9a block inactive[0.501 µM], HP1b chromo inh inactive, PLK1 PBD inh inactive, JMJD2A Tudor inh inconclusive, VDR inh inactive and BAZ2B inh inactive.
`CCOc1ccc(NC(=O)N2CCN(C(=O)c3ccco3)CC2)cc1` gave G9a block inactive, HP1b chromo inh inactive, PLK1 PBD inh inactive, JMJD2A Tudor inh inactive, VDR inh inactive and BAZ2B inh inactive.
C(=C\c1ccncc1)/c1ccncc1 was read as G9a block inactive, HP1b chromo inh inactive, PLK1 PBD inh inactive, JMJD2A Tudor inh inactive[11.4 µM], VDR inh inactive and BAZ2B inh inactive.
Cn1ccc(C(=O)Nc2sc3c(c2C#N)CCC3)n1 was read as G9a block 35.5µM, HP1b chromo inh inactive, PLK1 PBD inh inconclusive, JMJD2A Tudor inh inactive, VDR inh inactive and BAZ2B inh inconclusive.
